# Reference: PubChem BioAssay
# Experiment: small-molecule microarray binders of probe aCHRDL2, primary screen, biochemical, biotinylated probe, 635/667 nm fluorescence (AID 1100)
# Conditions: higher = more signal
row,Structure (SMILES),composite z-score
1,COC(=O)CC=C[C@@H](C)[C@@H](C=NOC(C)CN1CCCc2nc(C)c(C)cc21)OC (stereo not given in full),-0.472
2,CC(C)(C)N1C(=O)[C@H]2[C@H]3[C@H](O)[C@H](O)CC(=NO[C@@H]4O[C@H](CO)[C@@H](O)[C@H](O)[C@H]4O)[C@H]3CC[C@H]2C1=O,-0.38
3,C#CCCCON=C1C[C@@H](O)[C@@H](O)[C@@H]2[C@@H]3C(=O)N(C(C)(C)C)C(=O)[C@@H]3CC[C@H]12,1.24
4,CCOC(=O)NN=C1C[C@@H](O)[C@@H](O)[C@@H]2[C@@H]3C(=O)N([C@@H](C)c4ccccc4)C(=O)[C@@H]3CC[C@H]12,-0.183
5,COC(=O)[C@@H]1CC[C@H](C)[C@@H](c2ccc(C)cc2)N1C(=O)c1ccc(C=NO[C@H](C)c2cn([C@H](CO)Cc3ccccc3)nn2)cc1,0.115
6,CCOC(=O)CCN1C(=O)[C@H]2[C@H]3[C@H](O)[C@H](O)CC(=NNC(=O)OCc4ccccc4)[C@@H]3CC[C@H]2C1=O,-0.201
7,CC(C)=CCCC(C)=CCON=C1C[C@@H](O)[C@@H](O)[C@@H]2[C@@H]3C(=O)N(c4ccc(F)cc4F)C(=O)[C@@H]3CC[C@@H]12,-0.497
8,CCc1cc2c(nc1CC)CCN(CCC(C)=NO[C@H](C)c1cn([C@H](CO)Cc3ccccc3)nn1)C2,-0.0059
9,COC(=O)[C@H](C)NC(=O)CCC1CC(OC(=O)NCCc2ccc(F)cc2)CC2(CCCC(COC(=O)NCCC(C)C)O2)O1 (stereo not given in full),-0.269
10,CCN1C(=O)[C@@H]2[C@H]3C(=CC[C@@H]2C1=O)C1(OCCCO1)[C@H]1O[C@H]1[C@H]3O,-0.0468
11,CCCNC(=O)OC[C@H]1O[C@H](CCON=C(C)CCN2CCc3nc(CC)c(CC)cc3C2)C=C[C@@H]1Oc1ccc(OC)cc1,-0.163
12,COc1cccc([C@H]2Oc3ccc(OC)cc3C(=NO[C@H](C)c3cn([C@H](CO)Cc4ccccc4)nn3)[C@@H]2O)c1,-0.0229
13,Cc1ccc(S(=O)(=O)n2c3ccccc3c3nnc(C(=O)c4ccccc4)nc32)cc1,-0.22
14,CCOC(=O)[C@H](Cc1ccccc1)NC(=O)CCC1CC(OC(=O)NCc2ccc3c(c2)OCO3)CC2(CCCC(COC(=O)NCCc3ccccc3OC)O2)O1 (stereo not given in full),-0.465
15,Cn1c(=O)n2n(c1=O)[C@H]1[C@H](O)[C@@H]3O[C@@H]3C(=O)[C@H]1CC2,-0.512
16,C[C@@H]1CC[C@H]2C(=O)O[C@@H](Cc3ccccc3)CN2[C@H]1c1ccc(Br)cc1,-0.246
17,CCOC(=O)[C@H](CC(C)C)NC(=O)CCC1CC(OC(=O)NCCc2ccc(F)cc2)CC2(CCCC(COC(=O)NCCc3ccc(Cl)cc3)O2)O1 (stereo not given in full),-0.681
18,CO[C@H]1COC(=O)[C@H](C)NC(=O)CC=C[C@@H](C)[C@H](OC)COC(=O)[C@@H](OCc2ccccc2)C=C[C@@H]1C,-1.33
19,C#CCCCON=C1C[C@@H](O)[C@@H](O)[C@@H]2[C@@H]3C(=O)N(c4ccc(F)cc4F)C(=O)[C@@H]3CC[C@H]12,-0.86
20,O=C1C[C@@H](O)[C@@H](O)[C@@H]2[C@@H]3C(=O)N(Cc4ccc5c(c4)OCO5)C(=O)[C@@H]3CC[C@H]12,-0.406
